From PubChem
Sm TGR inh: inhibitors of Schistosoma mansoni thioredoxin glutathione reductase | Q962Y6 | purified TGR, DTNB reduction, TNB absorbance 405 nm | Potency, µM (doses to about 114 µM), without a hit: at the top dose activity change, negative = inhibition, usual class: inhibitors | actives 3% (n = 360,000) | AID 485364; further: nearly all actives have a fitted effect of over 60% in size
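TGR 20 nM + NADPH 100 uM (dispensed conc.), cpd preinc 15 min RT; start with NADPH (500 uM addition) then DTNB (15 mM addition). Kinetic TNB absorbance, 405 nm filter. Four-parameter Hill fit across titration.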
AmpC no deterg: inhibitors of E. coli AmpC beta-lactamase without detergent | P00811 | AmpC nitrocefin hydrolysis, absorbance 480 nm, 0.0001% Triton | Potency, µM (series often up to 57.1 µM), inactives show top-dose activity change, negative = inhibition, usual class: inhibitors | actives 0.52% (n = 330,000);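 further: plate controls were no compound for no effect and no enzyme for full effect; nearly all actives have a fitted effect of over 20% in size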
Target sequence (P00811 whole entry, looked up): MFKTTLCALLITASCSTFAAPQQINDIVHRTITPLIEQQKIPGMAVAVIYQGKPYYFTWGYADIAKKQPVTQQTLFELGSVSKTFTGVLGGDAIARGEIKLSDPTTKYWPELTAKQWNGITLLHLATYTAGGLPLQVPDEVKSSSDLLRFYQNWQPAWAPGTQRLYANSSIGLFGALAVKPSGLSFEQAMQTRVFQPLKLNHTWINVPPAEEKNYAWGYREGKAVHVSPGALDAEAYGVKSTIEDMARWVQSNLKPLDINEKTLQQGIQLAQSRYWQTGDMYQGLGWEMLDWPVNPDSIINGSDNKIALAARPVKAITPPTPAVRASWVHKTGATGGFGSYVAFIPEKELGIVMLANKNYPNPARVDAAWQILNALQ
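20 mM phosphate pH 7.0 + 0.01% (detergent screen) or 0.0001% Triton X-100; 5.3 nM AmpC reagent; cpd preinc 15 min RT; nitrocefin (800 uM stock) to start; A480 q20 s × 4 min; Activity was normalised to no-enzyme and no-compound control wells.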
AmpC inh detg: AmpC beta-lactamase inhibition with detergent present. Potency, µM (highest dose often 114 µM), for the others: top-dose activity change, negative = inhibition, actives largely listed as inhibitors. actives 0.041% (n = 370,000). AmpC hydrolysis of nitrocefin, absorbance 480 nm, 0.01% Triton. P00811. AID 485294;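 further: 0% = no-compound wells and -100% = no-enzyme wells; nearly all actives have a fitted effect of over 25% in size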
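20 mM phosphate pH 7.0 + 0.01% (detergent screen) or 0.0001% Triton X-100; 5.3 nM AmpC reagent; cpd preinc 15 min RT; nitrocefin (800 uM stock) to start; A480 q20 s × 4 min; Activity was normalised to no-enzyme and no-compound control wells.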
RE007 growth inh: less growth of the S. pombe RE007 Vpr strain; Potency, µM (series often up to 92.2 µM), inactives show at the highest dose activity change, negative = less growth, hits mostly inhibitors; actives 0.21% (n = 360,000); S. pombe RE007 Vpr strain, BacTiter-Glo ATP luminescence, 24 h; active means well fitted falling curve with a large enough effect; inconclusive means small, poorly fitted or top-dose-only effect; inactive means no such curve, though single readings can be large or run the other way; further: nearly all actives have a fitted effect of over 50% in size
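Fission yeast RE007 carrying one integrated HIV-1 vpr copy, seeded at OD 0.01 in PMG+AL medium with 23 nL pinned compound. Grown 24 h at 30 degrees; viability read by BacTiter-Glo luminescence after 5 min.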
AMA1 RON2 block: inhibitors of Plasmodium falciparum AMA1-RON2 interaction; AlphaScreen AMA1-biotinylated RON2 peptide binding; Potency, µM (series often up to 58.2 µM), for the others: top-dose activity change, negative = inhibition, actives largely listed as inhibitors; actives 0.2% (n = 360,000); AID 720542;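 further: 0% = vehicle wells and -100% = peptide control; nearly all actives have a fitted effect of over 45% in size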
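AMA1 (3D7) with his tag at 25 nM final met compounds first, then biotinylated RON2 peptide at 25 nM; detection used donor plus acceptor beads, 10 µg/mL apiece, read by AlphaScreen after 30 min at room temperature.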
Active calls of the source: *; ? = inconclusive; . = not tested or not shown; [ ] = remark or other dose. Compounds with a hit are over-represented: about 3.2% of the library has one in this group of screens. Unless noted, the call rests on the fitted dose curve; in most records, active means well fitted curve in the direction sought with a large enough effect; inconclusive means small, poorly fitted or top-dose-only effect, or another doubt; inactive means no such curve, though single readings can be large; an effect the other way counts as inactive or inconclusive. Unless noted, on the % scale 0 is the no-effect control and ±100 the full control effect; potency means the concentration at half of the fitted maximal effect.

SMILES	Sm TGR inh	AmpC no deterg	AmpC inh detg	RE007 growth inh	AMA1 RON2 block
CCN(CC)CCC(c1ccc(N(C)C)cc1)c1c(OC)cc(OC)c2c(-c3ccccc3)cc(=O)oc12 (stereo not given)	-4%	187%	2%	14%	18µM*
COc1ccc(-c2cn3cccnc3n2)cc1NC(=O)Nc1ccc(Cl)cc1	4%	.	4%	.	.
Cn1c(=O)c2c(ncn2CC(=O)Nc2cc(Cl)cc(Cl)c2)n(C)c1=O	1%	.	-10%	.	.
N#CCC(=N)N1CCN(c2ccccc2Cl)CC1	2%	0.32µM*	4%	2%	-2%
O=C(CC1Oc2ccccc2NC1=O)NC1CCCC1 (stereo not given)	3%	-9%	?	-3%	15%
O=c1[nH]c(=O)n(Cc2ccccc2)c(O)c1C=NCCN1CCNCC1	35µM*	21%	-3%	14%	8%
CCOc1ccc2nc(Cl)c(C3CC(c4ccccc4)=NN3C(=O)CCC(=O)O)cc2c1 (stereo not given)	-1%	.	20%	.	.
Clc1ccccc1C1CC(c2ccccc2)Nc2ncnn21 (stereo not given)	2%	40µM*	?	4%	-2%
Cc1ccc(/C=C/S(=O)(=O)NCC(=O)OCC(=O)Nc2c(F)cccc2F)cc1	28µM*	2%	6%	9%	-2%
Cc1ccccc1OCC(=O)NN1C(=O)C2C3C=CC(O3)C2C1=O (stereo not given)	20µM*	-9%[2.29 µM]	?	-1%	67%
CCOC(=O)C(N)CSC1CC(=O)N(c2ccc(OC)cc2)C1=O (stereo not given)	32µM*	112%	1%	-6%	-1%
CCOC(=O)c1cc2c(=O)n3ccccc3nc2n(Cc2ccco2)c1=NC(=O)c1ccc(OC)cc1	?	11%	1%	-1%	8%
CC(C)(C)OC(=O)N1CC=C2C(C#N)=C(N)C(C#N)(C#N)[C@H](c3cccnc3)[C@H]2C1	35µM*	-10%	?	14%	14%
COC(=O)c1ccc(CSc2nnc(SCc3ccc(C(=O)OC)o3)s2)o1	?	-18%	-1%	-7%	?
O=C(c1ccc(CS(=O)(=O)c2ccc(Br)cc2)o1)N1CCCC1	0%	-2%	?	12%	0%
CC(=O)N(/N=C/c1ccc([N+](=O)[O-])o1)c1nc2ccccc2c(=O)n1-c1ccccc1	40µM*	-6%	1%	-3%	-2%
O=C(O)c1cccc(-n2sc3ccccc3c2=O)c1	?	-9%	-14%	1%	-4%
Nc1nc(N)c2cc(S(=O)(=O)c3cccc(C(F)(F)F)c3)ccc2n1	.	.	.	24%	4%
Cc1ccccc1S(=O)(=O)Cc1ccc(C(=O)NC2CCCCCC2)o1	-22%	18%	-11%	0%	5%
Cc1cccc(C)c1NC(=O)C1(C)CSCC(=O)N1CCCN1CCOCC1 (stereo not given)	.	.	.	-10%	-3%
Cc1cc(S(=O)(=O)N2CCOCC2)ccc1OCC(=O)NCc1ccco1	-9%	-2%	-15%	-3%	4%
Cc1cccc(C)c1NC(=S)NCCc1ccc(O)c(O)c1	7.9µM*	-26%	2%	-2%	2%
CCc1cccc(NC(=O)C2CCCN(c3ncnc4onc(-c5ccc(F)cc5)c34)C2)c1 (stereo not given)	1%	.	-5%	.	.
CN(C)c1ccc(C(=O)/C=C/c2ccco2)cc1	45µM*	-35%	?	-18%	-14%
Cc1ccc(N=Cc2cc(Cc3ccccc3Cl)cc([N+](=O)[O-])c2O)c(O)c1	11µM*	-45%	4%	-27%	10µM*
SMILES	Sm TGR inh	AmpC no deterg	AmpC inh detg	RE007 growth inh	AMA1 RON2 block
CC(C)NC(=O)CCCN1C(=O)c2ccccc2Sc2ncccc21	79µM*	0%	-5%	1%	6%
CC(C)(C)OC(=O)N1CCN(C(=O)c2nc[nH]c2C(=O)N2CCN(C(=O)OC(C)(C)C)CC2)CC1	0%	25%	-2%	0%	7%
CC(=O)N1CCCc2cc(S(=O)(=O)N3CCC(C(=O)NCc4ccc(N(C)C)cc4)CC3)ccc21	6%	.	-5%	.	.
CCCCC(NC(C)=O)c1nc2ccccc2[nH]1 (stereo not given)	26%	40µM*	8%	7%	-2%
CC(=O)NN1C(=O)/C(=C\c2ccc(Br)o2)SC1=S	25µM*	-16%	-3%	-3%	3%
O=C(O)c1cc(-c2ccccc2)n[nH]1	-2%	-22%	-4%	.	.
C=CCn1c(O)c(C(CC)=Nc2ccc3c(c2)CCC3)c(=O)[nH]c1=O	-1%	-17%	2%	11%	-28%
O=c1[nH]c2cc3c(cc2cc1CN(Cc1nnnn1CC1CCCO1)C1CCCCC1)OCO3 (stereo not given)	?	-31%	4%	8%	-2%
C=CCN(CC=C)Cc1c(O)ccc2c(=O)c(-c3ccccc3)coc12	13µM*	-25%	-1%	1%	9%
Cc1ccc2nc(NCc3ccccc3)c3nncn3c2c1	-1%	.	25%	.	.
O=C(OCc1ccco1)c1ccc(S(=O)(=O)N2CCCCC2)cc1	7.1µM*	-36%	-14%	-2%	-4%
COc1ccc(CNC(=O)CCCN2C(=O)CSc3c2c(C)nn3-c2ccccc2)cc1	6%	.	9%	.	.
Cc1ccc(C2(CCNCc3ccc(N(C)C)cc3)CCOC(C(C)C)C2)cc1 (stereo not given)	5%	63%	-13%	35%	10µM*
O=C(c1cc2cc(Cl)ccc2[nH]1)N1CCN(C(=O)c2ccco2)CC1	16µM*	63%	-2%	7%	0%
COc1ccccc1CNC(=O)CCC1N=C2c3ccccc3N=C(SCc3ccc(C)cc3)N2C1=O (stereo not given)	0%	.	1%	.	.
COc1ccc(C)cc1C(=O)CCC(=O)Nc1ccccc1N1CCOCC1	22µM*	31%	?	-1%	30%
O=C(NC(=S)Nc1ccccc1Cl)c1ccco1	13µM*	-12%	-20%	-16%	5%
O=C(CSc1oc(-c2ccco2)nc1S(=O)(=O)c1ccc(Br)cc1)c1ccc(Cl)cc1	-13%	.	7%	.	.
Cc1cccc(-n2c(Cc3ccccc3)nnc2SCc2nc(-c3cccs3)no2)c1	12%	.	16%	.	.
CCOc1ccc(NC(=O)c2c(NCc3ccc(C)o3)sc3c2CCC(C)C3)cc1 (stereo not given)	25µM*	.	-1%	.	.
COC(=O)[C@]1(CC(C)C)N[C@H](c2ccc(-c3ccc(F)cc3)c(OC)c2)[C@@H]2C(=O)N(C)C(=O)[C@@H]21	20µM*	232%	-5%	-6%	-6%
O=C1N=C(N2CCN(c3ccccc3)CC2)S/C1=C\c1ccco1	22µM*	4%	-7%	8%	-6%
COc1cc(Nc2ccccc2Cl)c([N+](=O)[O-])nc1[N+](=O)[O-]	40µM*	-20%	-15%	15%	-5%
CN1CC(C(=O)c2ccc(Cl)cc2)C(c2ccc(N(C)C)cc2)C1 (stereo not given)	.	54%	7%	-13%	?
